This passage reports growth results from PubChem BioAssay (NCI).

Compounds without any hit were thinned out: in the full panel of roughly 83,000, 20% have a hit.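 Cell lines were cultured in 96-well plates, exposed to a single compound concentration, and assessed for percent growth 48 hours later.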 Values without a mark were called inactive. The source made the active and inactive calls.

The experiment relates to NCI-H322M lung. Kind of experiment: NCI-60 one-dose screen, 48 h (100 = growth as untreated, 0 = no growth, -100 = all killed). Particulars: 10 µM unless noted. As to the method:
Growth inhibition of the NCI-H322M human Non-Small Cell Lung tumor cell line is measured as a screen for anti-cancer activity. Cells are grown in 96 well plates and exposed to the test compound for 48 hours. Compounds are tested at a single concentration, which is 10^-5 M for most compounds. The reported endpoint is percent growth (GI% or GIPRCNT), where numbers from 0 - 100% represent growth inhibition, and numbers from -100% - 0 represent cell death. For example, a value of 40 represents 60% growth inhibition. A value of 0 means no net growth occurred over the course of the experiment. A value of -40 indicates 40% of cells at the beginning of the experiment died by the end of the experiment. A value of -100 means all cells are dead at the end of the experiment.
NCI-60 Human Tumor Cell Lines Screen was performed using the standard one-dose NCI protocol, which is described in more detail at https://dtp.cancer.gov/discovery_development/nci-60/default.htm.
Compounds with GIPRCNT values below 10 were considered active. Activity score was based on GIPRCNT using the following formula: […]
Score is 0 for GIPRCNT values of 100 or above, 50 for GIPRCNT values of 0, and 100 for GIPRCNT values of -100.
Take `O=C(CC1(O)C(=O)N(Cc2ccccc2)c2ccc(F)cc21)c1ccc(C(=O)NCC2CCC3(CC2)OOC2(CCCCC2)OO3)cc1` (stereo not given): the growth was 50.1%.
As for `NC(=S)c1cn(C2OC(CO)C(O)C2O)c2ncnc(N)c12` (stereo not given), the figure is -17% (active); as for `Nc1cc2nc3ccccc3nc2cc1N`, 99.4%; as for `C[n+]1c(/C=C/c2ccc(N(CCCl)CCCl)cc2)sc2ccccc21`, 95%.
On to `CCn1cnc2c(Nc3cccc(Cl)c3)nc(N[C@@H]3CCCC[C@@H]3N)nc21`, for which the growth is 15.4%.
Take `C[C@@]1(CCCCCCCCCc2ccc(O)cc2)C[C@]2(C)OC(=O)C[C@@H]2OO1`: the growth was 105%.
Regarding `Fc1ccc(N2COOC3(OOC2)C2CC4CC(C2)CC3C4)cc1`, the growth is 91.1%.
As for `O=C1Nc2ccccc2C2c3cccn3-c3ccccc3CN12` (stereo not given), the figure is 91.5%.
As for `COC(=O)[C@@H](C)C[C@H](Cc1ccc2ccccc2c1)NC(=O)c1csc([C@@H](C[C@H](C(C)C)N(C)C(=O)[C@@H](NC(=O)[C@H]2CCCCN2C)C(C)C)OC(C)=O)n1`, the growth is 68.6%.
As for `C[C@]12CC[C@H]3[C@@H](CC4SC(N)=NC45C/C(=N/NC(N)=O)CC[C@]35C)[C@@H]1CCC2=O` (stereo not given in full), the figure is 52.4%; as for `OCc1ccc2c(c1)OCO2`, 104%.
`O=C(CC1(O)C(=O)Nc2ccc(Br)cc21)c1ccc(C(=O)NCC2CCC3(CC2)OOC2(CCCCC2)OO3)cc1` (stereo not given): the growth is 80.1%.
Regarding `O=C(Nc1ccc(Cl)cc1)Nc1nccs1`, the growth is 40.6%.
As to `COC(=O)[C@@]1(O)C[C@H]2O[C@]1(C)n1c3ccccc3c3c4c(c5c6ccccc6n2c5c31)C(=O)NC4`, the growth is -33.6% (active).
Regarding `COc1cc2c(=O)n(C3CCCCCCC3)c3c4cc[nH]c4ncc3c2cc1OC`, the growth was 34.8%.
In the case of `CCOC(=O)C(Cc1ccc(N(CCCl)CCCl)cc1)NC(=O)C(CC(C)C)NC(C)=O` (stereo not given), the growth is 97.1%.
For `COC(=O)[C@@H](C)C[C@H](Cc1ccc(F)cc1)NC(=O)c1csc([C@@H](C[C@H](C(C)C)N(C)C(=O)[C@@H](NC(=O)[C@H]2CCCCN2C)C(C)C)OC(C)=O)n1`, the growth was 38%.
`CC[C@H](C)[C@H](NC(=O)[C@H]1CCCCN1C)C(=O)N(C)[C@H](CCc1nc(C(=O)N[C@@H](Cc2ccccc2)C[C@H](C)C(=O)OC)cs1)C(C)C`: the growth is 40.9%.
For `Fc1ccc2c(c1)c(-c1nc(-c3c[nH]c4ncccc34)cs1)cn2CCN1CCOCC1`, the growth is 77.2%.
Regarding `CC12CCC3C(CCC4Cc5[nH]c6ccccc6c5CC43C)C1CCC2O` (stereo not given), the growth was 43%.
The result for `C[S+]1C=Cc2ccccc2C1c1ccc(Cl)cc1` (stereo not given) reads 99.5%; that for `O=C(CCl)c1ccc([N+](=O)[O-])o1`, 98.4%; that for `CC[C@H](C)[C@H](NC(=O)[C@H]1CCCCN1C)C(=O)N(C)[C@H](CC(=O)c1nc(C(=O)N[C@@H](Cc2ccccc2)C[C@H](C)C(=O)O)cs1)C(C)C`, 107%.
The result for `[Cl][Hg][n]1c(-c2ccco2)nc2ccccc21` reads 98.8%.
As to `CC1(C)N=C(N)N=C(N)N1c1ccc(CCCCc2ccc(Cl)c(S(=O)(=O)F)c2)c(Cl)c1`, the growth was 45.5%.
Turning to `C=CC[PH+](c1ccccc1)c1ccccc1.C=CC[PH+](c1ccccc1)c1ccccc1.[Cl][Pt][Cl]`, the growth is 101%.
As for `Cn1cc(-c2csc(-c3cn(CCN4CCOCC4)c4ccc(F)cc34)n2)c2cccnc21`, the figure is 73.3%; as for `COc1cc(/C=N/C2=C(C#N)C(c3ccco3)c3c(c4cc(C)ccc4oc3=O)O2)cc(OC)c1OC` (stereo not given), 100%; as for `ClCCN(CCCl)Cc1ccc(Nc2ccnc3cc(Cl)ccc23)cc1`, 79%.
As for `CC[C@H](C)[C@H](NC(=O)c1cccn1C)C(=O)N(C)[C@H](C[C@@H](OC(C)=O)c1nc(C(=O)N[C@@H](Cc2ccccc2)C[C@H](C)C(=O)OC)cs1)C(C)C`, the figure is 37.6%; as for `Clc1cccc(Cl)c1Cl`, 99.5%; as for `CC(=O)[O][Hg][c]1c(N)c(C)cc(C)c1F`, 85.1%.
The result for `CCn1c2ccccc2c2cc(C(=O)c3cccc4c3CCCN4)ccc21` reads 102%.
For `CN1C(=O)N[C@H]2[C@@H]3NC(=O)c4ccc(Br)n4[C@@H]3C[C@]21O`, the growth was -6.85% (active).
Turning to `CC[C@H](C)[C@H](NC(=O)C12CC(NC(C)=O)(C1)C2)C(=O)N(C)[C@H](C[C@@H](OC(C)=O)c1nc(C(=O)N[C@@H](Cc2ccccc2)C[C@H](C)C(=O)OC)cs1)C(C)C`, the growth is 51.3%.
As for `O=P(N1CC1)(N1CC1)N1CCc2ccccc21`, the figure is 108%.
As for `O=C(CN1CCN(C(=O)c2ccco2)CC1)Nc1ccc(Cl)cc1C(=O)c1ccccc1Cl`, the figure is 98.2%; as for `CO[C@H](C(=O)O)[C@@H]1Cc2cc3cc(OC4CC(OC5CC(O)C(O)C(C)O5)C(O)C(C)O4)c(C)c(O)c3c(O)c2C(=O)[C@H]1OC1CC(OC2CC(OC3CC(C)(O)C(O)C(C)O3)C(O)C(C)O2)C(O)C(C)O1` (stereo not given in full), 21.6%; as for `O=C1C=C(N2C3C4CCC(C4)C32)C(=O)C=C1c1ccccc1` (stereo not given), 107%.
As for `COc1cc([N+](=O)[O-])c2nc(C)ccc2c1[N+](=O)[O-]`, the growth was 139%.
